Measured values as given in PubChem BioAssay AID1403 (National Center for Advancing Translational Sciences (NCATS), 2008).
Results filed as inconclusive are left out. Calls of active or inactive are those of the source. Calls follow the shape of the dose curve; as a rule, active = well fitted curve in the direction sought with a large enough effect in the signal ratio; inconclusive = small, poorly fitted or top-dose-only effect, or a change in a side signal; inactive = no such curve, though single readings can be large or run the other way; the % refers to the signal ratio.

Molecular target: Follicle-stimulating hormone receptor (Homo sapiens) (UniProt P23945)
Assay: Counterscreen for Agonists of Thyroid Stimulating Hormone Receptor: HTRF Activity in a Follicle Stimulating Hormone Receptor Cell Line
Text: NIH Chemical Genomics Center [NCGC] NIH Molecular Libraries Screening Centers Network [MLSCN] MLSCN Grant: 1 X01 MH080680-01 PI Name: Dr. Marvin Gershengorn, NIH NCGC Assay Overview: Confirmation of Thyroid Stimulating Hormone Receptor Agonists TSH is an alpha/beta heterodimeric glycoprotein hormone secreted from the anterior pituitary gland which belongs to the glycoprotein hormone family. The actions of TSH are mediated by a seven-transmembrane receptor, which upon TSH binding couples preferentially to the G-alpha (s) protein (Gs), resulting in activation of adenylate cyclase and increase in cyclic adenosine 3', 5' monophosphate (cAMP). The TSH receptor (THSR) is mainly expressed in thyroid follicular cells and regulates their growth and function. […] In order to confirm specificity of the compounds to the TSHR, a confirmatory assay was conducted on a similar family member, the Follicle Stimulating Hormone (FSH) receptor, transfected into a HEK 293 cell line, using an orthogonal detection technology to measure cAMP stimulation: antibody-based Homogeneous Time Resolved Fluorescence (HTRF).
NCGC Assay Protocol Summary: Homogeneous Time Resolved Fluorescence (HTRF) cAMP Assay. […] Plates were measured using the Envision plate reader (PerkinElmer, Boston, MA) with excitation at 330 nm and emissions of 615 nm and 660 nm. […]

CCOC(=O)C1=C(N)Oc2c(c(=O)oc3ccccc23)C12C(=O)N(C)c1ccccc12 (configuration not stated)
outcome: inactive

C=CCN1C(=O)C2(C(C(=O)OC)=C(N)Oc3c2c(=O)oc2ccccc32)c2ccccc21 (configuration not stated)
outcome: inactive
